BAZ2B inh: blocks human BAZ2B; Q9UIF8; AlphaScreen BAZ2B-H3K14Ac peptide displacement; Potency, µM (series often up to 114 µM), inactives show at the highest dose activity change, negative = inhibition, hits mostly inhibitors; actives 4.4% (n = 360,000); AID 504333; also: % is scaled to controls: 0 for no effect and ±100 for the full control effect; nearly all actives have a fitted effect of over 60% in size
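Compounds, titrated to a top concentration of 110 uM, were incubated 30 min at room temperature with preformed BAZ2B/acetyl-K14 H3 peptide complex (50 nM each). Proximity signal was measured by AlphaScreen after 20 min with beads.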
HP1b chromo inh: inhibitors of HP1-beta chromodomain binding to methylated histone tails | P83916 | AlphaScreen HP1-beta / biotin-H3K9me3 peptide binding | Potency, µM (highest dose often 114 µM), inactives show top-dose activity change, negative = inhibition, usual class: inhibitors | actives 0.56% (n = 390,000) | AID 540317; also: nearly all actives have a fitted effect of over 70% in size
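HP1-beta protein (50 nM final) preincubated 30 min at room temperature with biotinylated H3(1-18)K9me3 peptide (50 nM) in PBS pH 7.4, 0.01% Tween-20, then compound added for 30 min. AlphaScreen streptavidin donor/nickel chelate acceptor beads (10 ug/mL final), 30 min dark, luminescence read.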
Sfp PPTase inh: blocks B. subtilis Sfp PPTase activity; Potency, µM, for the others: largest response in the series, negative = inhibition, actives largely listed as inhibitors; actives 3.5% (n = 310,000); Biochemical Sfp PPTase activity, qHTS;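 also: the enzyme is Sfp with the accession as filed and its product quenches rhodamine fluorescence; 0% = enzyme reaction without inhibitor and -100% = no enzyme wells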
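Compounds were incubated with enzyme (final 15 nM) for 15 min at room temperature before substrate addition started the reaction. Fluorescence at 525 nm excitation, 598 nm emission was recorded immediately and after 30 minutes.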
G9a block: inhibitors of human histone lysine methyltransferase G9a. Q96KQ7. G9a H3K9 monomethylation, AlphaScreen, 2 h. Potency, µM (top dose mostly 102 µM), for the others: top-dose activity, negative = inhibition, usual class: inhibitors. actives 8.8% (n = 350,000). AID 504332; also: % is scaled to controls: 0 for no effect and ±100 for the full control effect; nearly all actives have a fitted effect of over 75% in size
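Enzyme 20 nM + cpd, 15 min RT; add b-H3K9 pep 500 nM / SAM 20 uM; 2 h RT; anti-H3K9me1 Ab 0.5 ug/mL + SA donor / anti-rabbit acceptor beads 20 ug/mL each, 10 min; AlphaScreen read.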
JMJD2A Tudor inh: JMJD2A Tudor domain (human) inhibition | AlphaScreen JMJD2A-Tudor / H3K4me3 peptide binding | actives 4.4% (n = 390,000) | Potency, µM (highest dose often 114 µM), for the others: at the top dose activity change, negative = inhibition, most hits filed as inhibitors | O75164; also: % is scaled to controls: 0 for no effect and ±100 for the full control effect; nearly all actives have a fitted effect of over 50% in size
Target sequence (O75164 whole entry, looked up, the tested form may be a part): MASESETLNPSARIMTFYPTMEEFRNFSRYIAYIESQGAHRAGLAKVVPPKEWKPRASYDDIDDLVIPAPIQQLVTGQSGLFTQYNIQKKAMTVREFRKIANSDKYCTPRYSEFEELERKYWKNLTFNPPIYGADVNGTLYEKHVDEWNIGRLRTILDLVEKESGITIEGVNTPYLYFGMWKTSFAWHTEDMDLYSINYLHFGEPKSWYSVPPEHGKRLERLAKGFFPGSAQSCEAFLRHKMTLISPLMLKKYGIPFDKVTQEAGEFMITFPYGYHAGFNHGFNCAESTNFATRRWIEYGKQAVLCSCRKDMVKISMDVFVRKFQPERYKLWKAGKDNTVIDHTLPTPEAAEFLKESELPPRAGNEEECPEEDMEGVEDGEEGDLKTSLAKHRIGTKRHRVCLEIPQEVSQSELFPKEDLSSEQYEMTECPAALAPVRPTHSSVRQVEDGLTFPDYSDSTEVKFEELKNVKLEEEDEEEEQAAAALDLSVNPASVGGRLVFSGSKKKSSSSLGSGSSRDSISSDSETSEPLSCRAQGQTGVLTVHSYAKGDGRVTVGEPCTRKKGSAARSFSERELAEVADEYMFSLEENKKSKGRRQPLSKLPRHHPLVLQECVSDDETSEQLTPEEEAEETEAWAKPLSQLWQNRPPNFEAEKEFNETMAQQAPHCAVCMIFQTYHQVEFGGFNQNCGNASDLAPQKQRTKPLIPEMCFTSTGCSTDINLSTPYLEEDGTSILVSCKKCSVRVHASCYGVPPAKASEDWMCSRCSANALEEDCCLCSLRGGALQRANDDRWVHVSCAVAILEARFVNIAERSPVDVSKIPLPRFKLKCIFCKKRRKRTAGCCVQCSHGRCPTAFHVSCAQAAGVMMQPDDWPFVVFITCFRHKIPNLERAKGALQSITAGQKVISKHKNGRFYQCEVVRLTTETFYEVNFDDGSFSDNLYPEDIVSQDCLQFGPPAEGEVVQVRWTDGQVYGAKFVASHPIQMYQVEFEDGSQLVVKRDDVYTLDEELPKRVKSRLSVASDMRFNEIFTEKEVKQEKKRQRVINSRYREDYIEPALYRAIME
PLK1 PBD block: PLK1 (human) polo-box domain binding inhibition; P53350; Plk1 PBD binding of FITC phosphopeptide, fluorescence polarization; Potency, µM, inactives show max response, negative = inhibition, usual class: inhibitors; actives 2.8% (n = 360,000); AID 720504; also: series mostly up to about 57 µM; % is scaled to controls: 0 for no effect and ±100 for the full control effect; nearly all actives have a fitted effect of over 65% in size
An asterisk follows results filed as active; [ ] = remark or other dose. Only some compounds are listed: those with a hit (about 12% of all), similar ones and a draw of the others. Calls follow the shape of the dose curve; as a rule, active = well fitted curve in the direction sought with a large enough effect; inconclusive = small, poorly fitted or top-dose-only effect, or another doubt; inactive = no such curve, though single readings can be large; an effect the other way counts as inactive or inconclusive. Potency is read from the fitted curve at half-maximal effect.

What do the screens show for `COC/C=C/C1=CC2=CC(=O)C(C)(OC(=O)c3ccco3)C(=O)C2=CO1` (centres undefined)?
BAZ2B inh: 50µM*; Sfp PPTase inh: 56µM*; G9a block: inconclusive

Results for COc1ccc(N2N=NN(C(C)C)C2=C(Cl)c2nnnn2-c2ccc(OC)cc2)cc1 ?
HP1b chromo inh: 45%; JMJD2A Tudor inh: -9%; PLK1 PBD block: inconclusive

How did CCN(CC)S(=O)(=O)c1cc(NC(=O)c2cc([N+](=O)[O-])ccc2N2CCOCC2)ccc1C do in these assays?
BAZ2B inh: -35%; HP1b chromo inh: -1%; Sfp PPTase inh: 16%; G9a block: inconclusive; JMJD2A Tudor inh: -35%; PLK1 PBD block: -8%

Results for COC(=O)c1c(OC)cc2c(c1C)Oc1c(Cl)c(OC(C)=O)c(Cl)c(C)c1C(=O)O2 ?
Sfp PPTase inh: 3%

How did CC(=O)c1ccc(Oc2nc(C)nc3c2oc2ccccc23)cc1 do in these assays?
BAZ2B inh: -3%; HP1b chromo inh: 20%; G9a block: 6%[59 µM]; JMJD2A Tudor inh: -8%

What do the screens show for `CCN1CCCC(Sc2nc3c([nH]2)c(=S)n(C)c(=O)n3C)C1` (centres undefined)?
BAZ2B inh: -3%; HP1b chromo inh: 25%; Sfp PPTase inh: inconclusive; G9a block: inconclusive; JMJD2A Tudor inh: 2%; PLK1 PBD block: -7%

Results for COc1ccc(C2=CCCC2)c(OC)c1 ?
HP1b chromo inh: 48%; JMJD2A Tudor inh: -27%; PLK1 PBD block: 0%

What do the screens show for `O=C(NCCN1CCCCC1)Nc1ccc([N+](=O)[O-])cc1`?
BAZ2B inh: -9%; HP1b chromo inh: 7%; Sfp PPTase inh: 6%; G9a block: 79µM*; JMJD2A Tudor inh: -12%; PLK1 PBD block: -13%

What do the screens show for `Cc1cc(OCCOCCN(C)C)ccc1Cl`?
BAZ2B inh: inconclusive; HP1b chromo inh: inconclusive; Sfp PPTase inh: -29%; G9a block: inconclusive; JMJD2A Tudor inh: 28µM*; PLK1 PBD block: -2%

What do the screens show for `CC(CC(=O)Nc1ccc2c(c1)c(=O)n(C)n2Cc1ccc(F)cc1)C(F)(F)F` (centres undefined)?
PLK1 PBD block: -2%

How did COc1ccc(C)cc1-n1nnnc1SC(C)C(=O)NC1CCCC1 (centres undefined) do in these assays?
HP1b chromo inh: 54%; JMJD2A Tudor inh: -11%; PLK1 PBD block: -5%

How did CN(c1ccc(O)cc1)S(=O)(=O)c1ccc2ccccc2c1 do in these assays?
BAZ2B inh: -13%; HP1b chromo inh: -3%; Sfp PPTase inh: 1%; G9a block: -14%; JMJD2A Tudor inh: -25%; PLK1 PBD block: -12%

What do the screens show for `c1coc(-c2cnc3ccccc3n2)c1`?
PLK1 PBD block: -17%

Results for CN1/C(=C\C(=O)c2cccnc2)Sc2ccccc21 ?
BAZ2B inh: -2%; HP1b chromo inh: 49%; Sfp PPTase inh: 22µM*; G9a block: 28µM*; JMJD2A Tudor inh: 3%; PLK1 PBD block: -16%

Results for CCn1c2ccccc2c2cc(CNCc3ccc(OC)cc3OC)ccc21 ?
BAZ2B inh: 45µM*; HP1b chromo inh: inconclusive; Sfp PPTase inh: 22µM*; G9a block: 40µM*; JMJD2A Tudor inh: inconclusive; PLK1 PBD block: 4%

What do the screens show for `CC1CC(N(C(=O)c2ccco2)c2ccccc2)c2ccccc2N1C(=O)c1ccco1` (centres undefined)?
BAZ2B inh: -3%; HP1b chromo inh: -9%; Sfp PPTase inh: 14%; G9a block: -37%[59 µM]; JMJD2A Tudor inh: -32%; PLK1 PBD block: -11%

What do the screens show for `COC(=O)c1sc(=S)n(-c2cc(F)ccc2F)c1N`?
BAZ2B inh: 56µM*; HP1b chromo inh: inconclusive; Sfp PPTase inh: 50µM*; G9a block: 12%[0.501 µM]; JMJD2A Tudor inh: inconclusive; PLK1 PBD block: 13µM*

Results for N#CCC(=O)c1sccc1-n1cccc1 ?
BAZ2B inh: 79µM*; HP1b chromo inh: -3%; Sfp PPTase inh: 11%; G9a block: 13µM*; JMJD2A Tudor inh: -19%[57.1 µM]; PLK1 PBD block: inconclusive

What do the screens show for `N#Cc1nc(-c2ccc(COc3ccc(Cl)cc3)o2)oc1N1CCC(C(N)=O)CC1`?
BAZ2B inh: inconclusive; HP1b chromo inh: 12%; G9a block: 8.9µM*; JMJD2A Tudor inh: -22%

How did CCN1/C(=C2/SC(=S)N(NC(C)=O)C2=O)Sc2ccccc21 do in these assays?
BAZ2B inh: 17%; HP1b chromo inh: 34%; Sfp PPTase inh: 12%; JMJD2A Tudor inh: -5%; PLK1 PBD block: -14%

How did CCN(CC)C(=O)c1sc(NC(=O)c2c(OC)cccc2OC)c(C#N)c1C do in these assays?
BAZ2B inh: -19%; HP1b chromo inh: -1%; Sfp PPTase inh: -4%; G9a block: 18µM*; JMJD2A Tudor inh: -4%; PLK1 PBD block: inconclusive

Results for O=C(CSc1nc2c(sc3ccccc32)c(=O)n1CCCN1CCCC1)NCC1CCCO1 (centres undefined) ?
BAZ2B inh: -1%; HP1b chromo inh: 26%; Sfp PPTase inh: -19%; G9a block: 56µM*; JMJD2A Tudor inh: 3%; PLK1 PBD block: -4%

Results for CCOc1ccc(N(CC(=O)N/N=C/c2ccc(OC(C)C)cc2)S(C)(=O)=O)cc1 ?
BAZ2B inh: 56µM*; HP1b chromo inh: 1%; Sfp PPTase inh: -3%; G9a block: inconclusive; JMJD2A Tudor inh: inconclusive; PLK1 PBD block: -8%

How did CNC(=S)N1N=C(c2ccc(Br)cc2)CC1c1ccc(OC)cc1 (centres undefined) do in these assays?
BAZ2B inh: -34%; HP1b chromo inh: inconclusive; Sfp PPTase inh: 45µM*; G9a block: 2.5µM*; JMJD2A Tudor inh: 2.5µM*; PLK1 PBD block: -5%

Results for CC(C)(C)C(=O)N1CCN(c2nc3c(F)cccc3s2)CC1 ?
BAZ2B inh: -13%; HP1b chromo inh: 3%; G9a block: -2%[59 µM]; JMJD2A Tudor inh: -11%

What do the screens show for `Cc1ccc(S(=O)(=O)N/N=C/c2ccc3nccnc3c2)cc1`?
BAZ2B inh: -17%; HP1b chromo inh: 51%; Sfp PPTase inh: 3%; G9a block: 3.2µM*; JMJD2A Tudor inh: -18%[11.4 µM]; PLK1 PBD block: inconclusive

Results for O=C(NCc1ccccc1Cl)c1ccc2c(c1)NC(=O)C(CS(=O)(=O)Cc1ccc(Cl)cc1)N2 (centres undefined) ?
BAZ2B inh: 0%; HP1b chromo inh: -5%; G9a block: 28µM*; JMJD2A Tudor inh: inconclusive

Screening data deposited in PubChem BioAssay by National Center for Advancing Translational Sciences (NCATS).
